# Assay results taken from PubChem BioAssay (NCATS).
# “And” between values parts separate entries of the source, which are not always exact repeats. Equal entries are not always repeated. Records with an inconclusive call do not appear. The source made the active and inactive calls. Unless noted, calls come from the whole dose curve; as a rule, active = well fitted curve in either direction with a large enough effect (not every such curve was filed as active); inconclusive = small, poorly fitted or top-dose-only effect, or another doubt; inactive = flat fitted curve, though single readings scatter.
# What was measured:
# [1] = target: Lysosomal acid glucosylceramidase (Homo sapiens) (UniProt P04062); assay: Glucocerebrosidase-p2 (AID 348; in the data active = potency below about 10 µM; note: potency is the fitted concentration of half-maximal effect); details: purified GBA, blue fluorogenic substrate, 40 min
# Outline: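 Compounds titrated from 0.6 nM upwards against 0.2 nM enzyme in pH 5.9 citric acid/KH2PO4, taurocholate, tween-20; blue fluorogenic substrate 80 uM, 40 min room temperature, stopped and read Ex 365/Em 440 for AC50.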
# [2] = AP1 Signaling Pathway (AID 357); details: ME-180 AP-1-bla reporter, EGF-induced, beta-lactamase ratio, 5 h; note: % is set by controls: 0 for no effect and ±100 for the full control effect
# Outline: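 ME-180 cells with beta-lactamase reporter under AP-1 response element, stimulated with EC50 EGF; compounds tested in titration series, 5 h at 37 °C. CCF4 substrate added 2.5 h at room temperature; 460/530 nm emission ratio gave %activity and AC50.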
# [3] = target: Cytochrome P450 1A2 (Homo sapiens) (UniProt P05177); assay: p450-cyp1a2 (AID 410; calls by dose curve; note: potency is the fitted concentration of half-maximal effect;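 for activity change, negative = inhibition: -100% = full effect of reference inhibitor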); details: recombinant CYP1A2, luciferin-ME demethylation, luminescence; series mostly up to 57 µM
# Outline: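 Human CYP1A2 (20nM) demethylated Luciferin-ME at its Km (100uM) in 100mM KPO4. After 10 min compound preincubation, NADPH regeneration ran the reaction 60 min at room temperature. Luciferin was read by luminescence, normalized to 57 uM furafylline.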
# [4] = NFAT Signaling Pathway (AID 444); details: Jurkat NFAT-bla M1, carbachol, beta-lactamase ratio, 5 h; at 7.69 µM (top of the series) unless noted;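 note: carbachol stimulus at about its EC50 of 1 µM final; % is set by controls: 0 for no effect and ±100 for the full control effect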
# Outline: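 Jurkat cells carrying an NFAT-driven β-lactamase reporter and co-transfected muscarinic M1 receptor were treated with compound plus carbachol (1 uM final, an EC50 level) for 5 h at 37 °C. CCF4 loading followed for 1 h at RT; 460/530 nm ratio gave %activity.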
# [5] = Stat Signaling Pathway (AID 446); details: ME-180 (cervical carcinoma) SIE beta-lactamase reporter, IL-6 stimulated, 5 h;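 note: ME-180 cervical cancer cells given 40 pM IL-6 alongside compound; SIE-controlled beta-lactamase reporter measured as 460/530 nm FRET emission ratio; % is set by controls: 0 for no effect and ±100 for the full control effect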
# Outline: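 IL-6/STAT signaling read in ME-180 cells via an SIE beta-lactamase reporter. Stimulus was 40 pM IL-6 (its AC50) for 5 hrs, so both activation and inhibition register.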
# [6] = target: Glucocorticoid receptor (Homo sapiens) (UniProt P04150); assay: GR-GFP Redistribution (AID 450;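 active = compounds whose dose series gives a full or clear partial fitted curve of increased nuclear translocation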; note: potency is the fitted concentration of half-maximal effect); details: U2OS GR-GFP nuclear translocation, laser cytometry, 2 h
# [7] = target: Glucocorticoid receptor (Homo sapiens) (UniProt P04150); assay: GR-EFC Redistribution (AID 451; calls by dose curve; note: potency is the fitted concentration of half-maximal effect); details: CHO-K1 GR-EFC translocation, beta-gal luminescence, 2 h
# Outline: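 CHO-K1 cells stably expressing nuclear-localized β-gal enzyme acceptor and GR fused C-terminally to the enzyme donor fragment; ligand-driven nuclear translocation restores β-gal by complementation. Compounds titrated up to 46 uM final, 2 h at 37 °C; luminescence read.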
# [8] = target: Mitogen-activated protein kinase 10 (Mus musculus) (UniProt Q61831); assay: JNK3 AlphaScreen Assay (AID 530); details: JNK3 lysate, c-Jun phosphorylation; series mostly up to 57.1 µM;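 note: kinase came from lysate of stimulated human HepG2 cells; signal reports phosphorylation of biotinylated GST-cJun 1-79 at Ser73 with 10 µM ATP; % is set by controls: 0 for no effect and ±100 for the full control effect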
# Outline: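 JNK3 came from HepG2 lysates pre-activated with IL-1beta and TNF-alpha and phosphorylated biotinylated GST-cJun (1-79) at 10 uM ATP, pH 7.6, room temperature. Compounds were titrated. AlphaScreen signal used anti-phospho-cJun (Ser73) antibody.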
# [9] = target: 3',5'-cyclic-AMP phosphodiesterase 4B (Homo sapiens) (UniProt Q07343); assay: qHTS Assay for Inhibitors of PDE-IV (AID 607; active = well fitted activation curve with a large enough effect in the main read-out, with a control signal flat, not every such curve was filed as active; note: % of control where 0% means no effect); details: HEK293 ACTOne CNG channel cells, membrane potential fluorescence; series mostly up to 22.9 µM
# Outline: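 Live HEK293 cells with a modified cyclic nucleotide-gated (CNG) channel report intracellular cAMP via membrane-potential dye fluorescence (ex 535/em 590 nm). Endogenous PDE-IV was targeted. Compounds were tested at up to 22.9 uM final; RO 20-1724 100 uM served as control.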
# [10] = target: Cytochrome P450 3A4 (Homo sapiens) (UniProt P08684); assay: qHTS Assay for Activators of Cytochrome P450 3A4 (AID 885; active = well fitted curve in the direction sought with a large enough effect; an effect the other way counts as inactive or inconclusive; note: nearly all actives have a fitted effect of over 65% in size); details: recombinant CYP3A4, Luciferin-PPXE luminescence, 60 min; series mostly up to 57.1 µM
# Outline: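 Quantitative HTS format: compounds preincubated with 20nM human CYP3A4 and Luciferin-PPXE substrate at KM, reaction started by NADPH regeneration, stopped after 60 min, luciferase luminescence read 20 min later.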
# [11] = target: Cytochrome P450 2C19 (Homo sapiens) (UniProt P33261); assay: qHTS Assay for Inhibitors and Substrates of Cytochrome P450 2C19 (AID 899; active = well fitted curve in the direction sought with a large enough effect; an effect the other way counts as inactive or inconclusive; note: potency is the fitted concentration of half-maximal effect; nearly all actives have a fitted effect of over 60% in size); details: recombinant CYP2C19, luciferin-H EGE luminescence; series mostly up to 57.1 µM
# Outline: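 In 50mM KPO4, the reaction held 5nM enzyme and KM-level (10uM) Luciferin-H EGE; it ran 60 min at 37C after NADPH regeneration and a 10 min compound preincubation. Luminescence values were scaled to 57uM ketoconazole as complete inhibition.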
# [12] = Confirmation and Secondary Assay for Modulators of Hemoglobin Beta Chain Splicing at IVS2 654 locus (AID 910; active = well fitted curve in the direction sought with a large enough effect; an effect the other way counts as inactive or inconclusive;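 note: per-well total GFP intensity by laser scanning cytometry after 2-day treatment; % of control where 0% means no effect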); details: HeLa EGFP-654 splicing reporter, GFP fluorescence, 48 h; series mostly up to 38.3 µM
# Outline: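 HeLa cells stably carrying EGFP interrupted by mutant beta-globin IVS2-654 intron (CMV-driven) were treated with compound for 2 days at 37C; corrected splicing was scored as total peak GFP intensity per well (488 nm excitation, 500-520 nm emission).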
# [13] = qHTS Assay for Lipid Storage Modulators (AID 1519; calls by dose curve); details: Drosophila S3 cells, BODIPY lipid droplet/cell ratio, laser cytometry, cells loaded with oleic acid
# Outline: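 Cells seeded at 5,000 per well were treated with compounds over a concentration series and loaded with oleic acid (400 uM, as added). Lipid droplet fluorescence (488 nm excitation, 500-530 nm channel) was read by laser-scanning cytometry and normalized to 20 uM Triacsin C.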
# [14] = target: Ubiquitin carboxyl-terminal hydrolase 1 (Homo sapiens) (UniProt O94782); assay: Inhibitors of USP1/UAF1: Pilot qHTS (AID 504865; active = well fitted curve in the direction sought with a large enough effect; an effect the other way counts as inactive or inconclusive;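 note: rhodamine fluorescence freed from ubiquitin-rhodamine substrate followed over time; top concentration of the series differs between compounds; % is set by controls: 0 for no effect and ±100 for the full control effect; nearly all actives have a fitted effect of over 35% in size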); details: purified USP1/UAF1, Ub-rhodamine cleavage fluorescence; series mostly up to 54.9 µM
# Outline: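 USP1/UAF1 complex (1nM) preincubated with compound 15 min at room temperature, then Ub-Rho substrate (150nM final) added. Fluorescence read kinetically at 480/540 nm, 6 reads every 60 seconds. Buffer: 50mM HEPES pH 7.8, 0.5mM EDTA, 0.1 mg/ml BSA, 1mM TCEP, 0.01% Tween-20.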
# [15] = qHTS profiling for inhibitors of Plasmodium falciparum proliferation (AID 504749; active = well fitted curve in the direction sought with a large enough effect; an effect the other way counts as inactive or inconclusive;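 note: 0% = DMSO vehicle and full inhibition = artemisinin control; nearly all actives have a fitted effect of over 60% in size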); details: P. falciparum in erythrocytes, SYBR Green DNA, 72 h, at 28.7 µM (top of the series)
# Outline: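 P. falciparum-infected erythrocytes (0.3% parasitemia, 2.5% hematocrit final) were exposed to compounds for 72 h at 37 C in 5% CO2, then lysed with SYBR Green buffer overnight at room temperature; parasite DNA fluorescence was normalized to artemisinin and DMSO controls.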
# [16] = target: Cytochrome P450 3A4 (Homo sapiens) (UniProt P08684); assay: qHTS Assay for Inhibitors and Substrates of Cytochrome P450 3A4 (AID 884; active = well fitted curve in the direction sought with a large enough effect; an effect the other way counts as inactive or inconclusive; note: potency is the fitted concentration of half-maximal effect; nearly all actives have a fitted effect of over 50% in size); details: recombinant CYP3A4, Luciferin-PPXE luminescence; series mostly up to 57.1 µM
# Outline: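 20 nM human CYP3A4 with 25 uM Luciferin-PPXE (at KM) in 200 mM KPO4, preincubated 10 min with compound; NADPH regeneration started a 60 min RT reaction. Luciferin detected by luminescence, normalized to 57 uM ketoconazole as full inhibition.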
# [17] = Confirmation and Secondary Assay for Modulators of Hemoglobin Beta Chain Splicing at IVS2 705 locus (AID 930; active = well fitted curve in the direction sought with a large enough effect; an effect the other way counts as inactive or inconclusive;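 note: HeLa cells stably expressing the EGFP-705 splicing reporter; GFP fluorescence per well restored by corrected splicing of the IVS2-705 intron in EGFP; % of control where 0% means no effect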); details: HeLa EGFP-705 splicing reporter, GFP fluorescence, 48 h; series mostly up to 38.3 µM
# Outline: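 Per-well GFP, captured at 1 x 8 µm resolution with 488 nm excitation, served as the read-out for HeLa EGFP-705 cells incubated 2 days with test compound versus DMSO.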
# [18] = at 7.69 µM (top of the series) unless noted
# [19] = measured here: cell count channel max response
# [20] = measured here: lipid channel max response
# Sequence of Cytochrome P450 3A4 (Homo sapiens) (P08684 whole entry, looked up): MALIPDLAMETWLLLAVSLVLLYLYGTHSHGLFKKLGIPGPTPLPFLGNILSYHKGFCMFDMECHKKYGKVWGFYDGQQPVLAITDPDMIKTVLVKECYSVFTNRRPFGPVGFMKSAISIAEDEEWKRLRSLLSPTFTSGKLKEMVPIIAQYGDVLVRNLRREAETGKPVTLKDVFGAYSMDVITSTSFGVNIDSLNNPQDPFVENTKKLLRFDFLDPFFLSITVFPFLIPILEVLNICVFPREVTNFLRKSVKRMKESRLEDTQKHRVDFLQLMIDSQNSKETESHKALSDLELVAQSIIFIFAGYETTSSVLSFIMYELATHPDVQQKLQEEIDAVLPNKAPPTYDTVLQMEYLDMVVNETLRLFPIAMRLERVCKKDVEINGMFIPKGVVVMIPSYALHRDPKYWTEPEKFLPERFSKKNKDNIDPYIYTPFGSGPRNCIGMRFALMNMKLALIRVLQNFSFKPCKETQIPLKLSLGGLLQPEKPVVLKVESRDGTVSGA
# Sequence of 3',5'-cyclic-AMP phosphodiesterase 4B (Homo sapiens) (Q07343 whole entry, looked up): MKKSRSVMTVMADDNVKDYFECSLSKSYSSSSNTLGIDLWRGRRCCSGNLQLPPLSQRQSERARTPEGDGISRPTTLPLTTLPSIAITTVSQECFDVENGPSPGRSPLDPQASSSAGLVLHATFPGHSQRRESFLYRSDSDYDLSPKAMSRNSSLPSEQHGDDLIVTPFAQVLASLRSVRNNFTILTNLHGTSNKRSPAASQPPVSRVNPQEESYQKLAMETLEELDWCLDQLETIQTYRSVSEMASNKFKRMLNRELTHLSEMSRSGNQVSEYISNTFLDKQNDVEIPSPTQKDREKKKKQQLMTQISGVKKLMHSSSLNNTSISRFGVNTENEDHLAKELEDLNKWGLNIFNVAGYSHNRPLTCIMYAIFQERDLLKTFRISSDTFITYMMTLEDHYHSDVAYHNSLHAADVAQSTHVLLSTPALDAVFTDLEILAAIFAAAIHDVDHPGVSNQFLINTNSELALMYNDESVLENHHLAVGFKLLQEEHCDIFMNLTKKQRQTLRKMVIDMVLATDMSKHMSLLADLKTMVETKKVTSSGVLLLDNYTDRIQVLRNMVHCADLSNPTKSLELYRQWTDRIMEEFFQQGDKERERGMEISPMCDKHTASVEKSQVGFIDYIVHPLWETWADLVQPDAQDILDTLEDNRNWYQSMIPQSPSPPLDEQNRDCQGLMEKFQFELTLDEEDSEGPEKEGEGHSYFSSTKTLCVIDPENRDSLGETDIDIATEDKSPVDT
# Sequence of Lysosomal acid glucosylceramidase (Homo sapiens) (P04062 whole entry, looked up): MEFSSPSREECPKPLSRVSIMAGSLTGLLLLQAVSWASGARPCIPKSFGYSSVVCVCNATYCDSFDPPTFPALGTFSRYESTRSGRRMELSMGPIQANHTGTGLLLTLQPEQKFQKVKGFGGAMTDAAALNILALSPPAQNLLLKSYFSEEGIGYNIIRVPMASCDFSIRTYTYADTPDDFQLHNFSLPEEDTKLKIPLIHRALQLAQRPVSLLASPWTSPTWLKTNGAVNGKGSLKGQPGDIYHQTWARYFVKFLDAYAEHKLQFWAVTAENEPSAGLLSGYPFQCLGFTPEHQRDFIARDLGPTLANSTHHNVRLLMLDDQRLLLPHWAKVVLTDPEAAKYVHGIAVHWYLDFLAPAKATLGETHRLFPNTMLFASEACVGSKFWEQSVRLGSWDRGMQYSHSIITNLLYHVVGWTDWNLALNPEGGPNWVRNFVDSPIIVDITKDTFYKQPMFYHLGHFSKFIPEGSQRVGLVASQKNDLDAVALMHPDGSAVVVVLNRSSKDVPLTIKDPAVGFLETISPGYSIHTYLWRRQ
# Sequence of Cytochrome P450 1A2 (Homo sapiens) (P05177 whole entry, looked up): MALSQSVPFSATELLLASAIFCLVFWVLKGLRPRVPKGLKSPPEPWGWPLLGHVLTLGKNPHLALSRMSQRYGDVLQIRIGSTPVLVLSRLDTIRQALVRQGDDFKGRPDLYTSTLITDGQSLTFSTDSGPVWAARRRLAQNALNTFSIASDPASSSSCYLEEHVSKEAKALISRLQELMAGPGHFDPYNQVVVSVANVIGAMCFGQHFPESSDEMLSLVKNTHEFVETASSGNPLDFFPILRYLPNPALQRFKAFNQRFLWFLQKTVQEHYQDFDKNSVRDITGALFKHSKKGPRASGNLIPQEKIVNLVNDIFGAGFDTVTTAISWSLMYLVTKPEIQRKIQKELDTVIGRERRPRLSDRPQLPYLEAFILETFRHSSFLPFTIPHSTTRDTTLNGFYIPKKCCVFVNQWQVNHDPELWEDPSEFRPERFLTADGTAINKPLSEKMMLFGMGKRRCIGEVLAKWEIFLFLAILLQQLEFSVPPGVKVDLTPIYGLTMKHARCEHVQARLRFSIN
# Sequence of Glucocorticoid receptor (Homo sapiens) (P04150 whole entry, looked up, the tested form may be a part): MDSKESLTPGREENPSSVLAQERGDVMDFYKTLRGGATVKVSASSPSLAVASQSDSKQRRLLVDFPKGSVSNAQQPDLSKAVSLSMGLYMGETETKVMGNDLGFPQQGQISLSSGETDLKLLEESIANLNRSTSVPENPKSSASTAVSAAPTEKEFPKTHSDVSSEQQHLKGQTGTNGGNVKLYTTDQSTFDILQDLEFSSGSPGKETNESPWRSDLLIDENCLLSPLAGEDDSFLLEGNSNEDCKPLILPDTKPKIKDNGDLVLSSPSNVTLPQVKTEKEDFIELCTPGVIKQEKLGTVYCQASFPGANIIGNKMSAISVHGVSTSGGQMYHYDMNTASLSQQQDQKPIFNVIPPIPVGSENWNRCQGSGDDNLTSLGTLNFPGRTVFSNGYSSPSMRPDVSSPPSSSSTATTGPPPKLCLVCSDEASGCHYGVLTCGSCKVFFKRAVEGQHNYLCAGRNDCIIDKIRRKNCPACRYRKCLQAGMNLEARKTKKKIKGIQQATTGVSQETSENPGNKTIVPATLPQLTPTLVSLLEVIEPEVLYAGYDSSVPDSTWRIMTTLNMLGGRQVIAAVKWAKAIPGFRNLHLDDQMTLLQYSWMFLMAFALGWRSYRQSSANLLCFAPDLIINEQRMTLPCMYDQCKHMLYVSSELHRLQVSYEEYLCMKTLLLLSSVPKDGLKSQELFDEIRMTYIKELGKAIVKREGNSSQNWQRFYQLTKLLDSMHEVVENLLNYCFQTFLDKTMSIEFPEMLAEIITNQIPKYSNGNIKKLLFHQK
# Sequence of Ubiquitin carboxyl-terminal hydrolase 1 (Homo sapiens) (O94782 whole entry, looked up): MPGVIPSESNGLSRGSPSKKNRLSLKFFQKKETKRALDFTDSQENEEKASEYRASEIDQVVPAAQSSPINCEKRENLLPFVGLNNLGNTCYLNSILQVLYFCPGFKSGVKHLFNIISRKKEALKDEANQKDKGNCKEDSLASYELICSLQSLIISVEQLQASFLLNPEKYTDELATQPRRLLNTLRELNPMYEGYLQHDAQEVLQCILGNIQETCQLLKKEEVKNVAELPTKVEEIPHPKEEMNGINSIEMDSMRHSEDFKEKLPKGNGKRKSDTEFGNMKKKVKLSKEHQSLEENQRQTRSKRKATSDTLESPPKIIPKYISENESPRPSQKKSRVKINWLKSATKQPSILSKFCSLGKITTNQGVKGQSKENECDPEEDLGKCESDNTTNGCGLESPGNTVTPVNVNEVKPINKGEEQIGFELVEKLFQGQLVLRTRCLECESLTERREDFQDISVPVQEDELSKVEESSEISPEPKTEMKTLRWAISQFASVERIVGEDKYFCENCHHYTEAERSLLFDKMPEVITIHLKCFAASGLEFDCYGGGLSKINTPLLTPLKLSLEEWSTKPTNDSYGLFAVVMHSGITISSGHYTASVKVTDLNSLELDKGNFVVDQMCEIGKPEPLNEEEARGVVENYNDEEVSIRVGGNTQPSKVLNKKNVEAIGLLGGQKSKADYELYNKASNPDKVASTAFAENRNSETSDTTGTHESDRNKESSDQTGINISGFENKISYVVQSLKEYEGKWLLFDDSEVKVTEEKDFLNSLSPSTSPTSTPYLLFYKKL
# Sequence of Cytochrome P450 2C19 (Homo sapiens) (P33261 whole entry, looked up): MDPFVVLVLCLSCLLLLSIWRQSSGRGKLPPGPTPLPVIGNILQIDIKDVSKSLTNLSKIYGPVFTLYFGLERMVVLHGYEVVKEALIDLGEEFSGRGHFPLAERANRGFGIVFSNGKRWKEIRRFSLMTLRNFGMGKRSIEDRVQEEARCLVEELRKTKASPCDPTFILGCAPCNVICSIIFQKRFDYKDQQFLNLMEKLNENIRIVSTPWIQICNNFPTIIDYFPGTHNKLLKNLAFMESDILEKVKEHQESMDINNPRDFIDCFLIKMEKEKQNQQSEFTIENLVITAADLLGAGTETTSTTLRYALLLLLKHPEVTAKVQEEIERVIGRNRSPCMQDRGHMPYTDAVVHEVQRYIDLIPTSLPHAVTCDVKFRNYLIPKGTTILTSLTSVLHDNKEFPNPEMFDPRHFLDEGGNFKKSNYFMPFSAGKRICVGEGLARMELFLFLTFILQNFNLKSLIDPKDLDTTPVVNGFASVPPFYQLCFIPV
structure (smiles),measurement,setting,value
COc1ccc2[nH]cc(CCNc3cc(-c4ccoc4)ncn3)c2c1,Potency,[1],> 11.4 µM (inactive)
same,"activity change, negative = inhibition",[2]; [18],-5.94% (inactive)
same,Potency,[3],0.631 µM (active)
same,"activity change, negative = inhibition",[4],2.58% (inactive)
same,"activity, negative = inhibition",[5]; [18],2.87% (inactive)
same,Potency,[6],> 46 µM (inactive)
same,Potency,[7],> 46 µM (inactive)
same,Potency,[8],inactive
same,Potency,[9],inactive
same,Potency,[10],inactive
same,Potency,[11],5.01 µM (active)
same,Potency,[12],inactive
same,"activity change, negative = inhibition",[13]; at 57.5 µM (top of the series),11% (inactive)
same,max response,[13]; [19],6.67%
same,max response,[13]; [20],17.6%
same,Potency,[14],inactive
COc1cccc(Nc2ncc3nc(C)c(=O)n(CCC#N)c3n2)c1,Potency,[1],> 11.4 µM (inactive)
same,"activity change, negative = inhibition",[2]; [18],-18.4% (inactive)
same,Potency,[3],1.26 µM (active)
same,"activity change, negative = inhibition",[4],4.34% (inactive)
same,"activity, negative = inhibition",[5]; [18],-8.39% (inactive)
same,Potency,[6],> 9.22 µM (inactive)
same,Potency,[7],> 46 µM (inactive)
same,Potency,[8],inactive
same,Potency,[9],inactive
same,Potency,[10],inactive
same,"activity change, negative = inhibition",[13]; at 57.5 µM (top of the series),-10.8% (inactive)
same,max response,[13]; [19],-22.6%
same,max response,[13]; [20],-28.8%
CN1CCCC[C@@H]1CCN1c2ccccc2Sc2ccc(S(C)=O)cc21 (stereo partly specified),Potency,[1],> 11.4 µM (inactive)
same,"activity change, negative = inhibition",[2]; at 7.69 µM (top of the series),-6.82% (inactive)
same,"activity change, negative = inhibition",[2]; at 17.2 µM (top of the series),10.1% (inactive)
same,Potency,[3],inactive
same,"activity change, negative = inhibition",[4],1.36% (inactive)
same,"activity, negative = inhibition",[5]; at 7.69 µM (top of the series),0.0805% (inactive)
same,"activity, negative = inhibition",[5]; at 17.2 µM (top of the series),-1.79% (inactive)
same,Potency,[6],> 20.6 µM (inactive) and > 46 µM (inactive)
same,Potency,[7],> 20.6 µM (inactive) and > 9.22 µM (inactive)
same,Potency,[8],inactive
same,Potency,[9],inactive
same,"activity change, negative = inhibition",[13]; at 25.7 µM (top of the series),-3.11% (inactive)
same,max response,[13]; [19],-6.84%
same,max response,[13]; [20],-7.46%
same,Potency,[14],inactive
same,"activity, negative = inhibition",[15]; parasite line A,1.72% (inactive)
same,"activity, negative = inhibition",[15]; parasite line B,1.85% (inactive)
COc1ccc(NC(=O)N2CC[C@@]3(CCCN(C(=O)c4cc(C(F)(F)F)cc(C(F)(F)F)c4)C3)C2)cc1,Potency,[1],> 11.4 µM (inactive)
same,"activity change, negative = inhibition",[2]; [18],-20.8% (inactive)
same,Potency,[3],inactive
same,"activity change, negative = inhibition",[4],12.7% (inactive)
same,"activity, negative = inhibition",[5]; [18],-6.2% (inactive)
same,Potency,[7],> 46 µM (inactive)
same,Potency,[8],inactive
same,Potency,[9],inactive
same,Potency,[10],inactive
same,"activity change, negative = inhibition",[13]; at 57.5 µM (top of the series),6.21% (inactive)
same,max response,[13]; [19],0.894%
same,max response,[13]; [20],10.8%
COc1ccc2[nH]cc(CCNc3ncnc4ccc(-c5ccccc5CN(C)C)cc34)c2c1,Potency,[1],> 11.4 µM (inactive)
same,"activity change, negative = inhibition",[2]; [18],-1.42% (inactive)
same,Potency,[3],31.6 µM (active)
same,"activity change, negative = inhibition",[4],-18.9% (inactive)
same,"activity, negative = inhibition",[5]; [18],0.00328% (inactive)
same,Potency,[6],> 46 µM (inactive)
same,Potency,[7],> 46 µM (inactive)
same,Potency,[8],inactive
same,Potency,[9],inactive
same,Potency,[16],1.58 µM (active)
same,Potency,[10],inactive
same,Potency,[12],inactive
same,outcome,[17],inactive
same,"activity change, negative = inhibition",[13]; at 57.5 µM (top of the series),7.35% (inactive)
same,max response,[13]; [19],-2.58%
same,max response,[13]; [20],5.15%
same,Potency,[14],inactive
CNc1ncnc2ccc(-c3ccccc3OC)cc12,Potency,[1],> 11.4 µM (inactive)
same,"activity change, negative = inhibition",[2]; [18],0.353% (inactive)
same,Potency,[3],2.51 µM (active)
same,"activity change, negative = inhibition",[4],15.1% (inactive)
same,"activity, negative = inhibition",[5]; [18],-15.7% (inactive)
same,Potency,[6],> 46 µM (inactive)
same,Potency,[7],> 46 µM (inactive)
same,Potency,[8],inactive
same,Potency,[9],inactive
same,Potency,[10],inactive
same,Potency,[12],inactive
same,outcome,[17],inactive
same,"activity change, negative = inhibition",[13]; at 57.5 µM (top of the series),1.03% (inactive)
same,max response,[13]; [19],0.392%
same,max response,[13]; [20],0.542%
same,Potency,[14],inactive
